# Results filed as inconclusive are left out. Entries that show only a call come without a potency. Calls of active or inactive are those of the source. Calls follow the shape of the dose curve; as a rule, active = well fitted curve in the direction sought with a large enough effect; inconclusive = small, poorly fitted or top-dose-only effect, or another doubt; inactive = no such curve, though single readings can be large; an effect the other way counts as inactive or inconclusive.
# Biological target: phosphoglycerate mutase (Leishmania major) (UniProt Q4Q090)
# Sequence (Q4Q090 1-553): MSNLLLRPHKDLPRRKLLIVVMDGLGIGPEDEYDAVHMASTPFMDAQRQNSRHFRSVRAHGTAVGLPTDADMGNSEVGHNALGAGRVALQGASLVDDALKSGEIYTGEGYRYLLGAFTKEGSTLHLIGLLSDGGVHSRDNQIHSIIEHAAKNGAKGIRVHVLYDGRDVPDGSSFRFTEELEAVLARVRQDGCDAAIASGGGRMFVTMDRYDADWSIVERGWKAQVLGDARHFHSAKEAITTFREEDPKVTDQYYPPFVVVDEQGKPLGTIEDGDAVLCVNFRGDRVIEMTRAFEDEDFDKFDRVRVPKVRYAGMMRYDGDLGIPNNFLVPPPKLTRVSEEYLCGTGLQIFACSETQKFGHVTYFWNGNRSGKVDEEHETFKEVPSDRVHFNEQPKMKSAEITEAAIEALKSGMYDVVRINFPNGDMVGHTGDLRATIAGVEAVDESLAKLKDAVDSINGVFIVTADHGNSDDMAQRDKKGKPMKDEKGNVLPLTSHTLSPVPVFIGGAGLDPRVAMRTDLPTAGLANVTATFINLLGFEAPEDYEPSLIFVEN
# Assay: qHTS Validation Assay to Find Inhibitors of Phosphoglycerate Mutase (AID 504548); also: potency is read from the fitted curve at half-maximal effect
# Details: biochemical enzyme activity; Potency: inhibition qHTS; series mostly up to 57.5 µM
# In short: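 Lm PGAM at 1.25 nM final with substrate in 100 mM TEA pH 7.6, 5 mM MgCl2, 0.01% Tween-20; 45 min at room temperature. Kinase-GloPlus added, 10 min, end-point luminescence read.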
row,SMILES,Potency
1,CC(N)Cc1c[nH]c2ccc(OCc3cccs3)cc12 (stereo unspecified),inactive
2,O=c1c2ccccc2[se]n1-c1ccccc1,7.57 µM (active)
3,CC(C)(C)c1cc(C=C(C#N)C#N)cc(C(C)(C)C)c1O,inactive
4,N[C@@H](Cn1ccc(=O)[nH]c1=O)C(=O)O,inactive
5,Cc1c2ccncc2c(C)c2c1[nH]c1ccccc12,inactive
6,C=CCN1CC[C@]23c4c5ccc(O)c4O[C@@H]2/C(=N/N=C2\CC[C@@]4(O)C6Cc7ccc(O)c8c7[C@@]4(CCN6CC=C)[C@@H]2O8)CC[C@@]3(O)C1C5,inactive
7,CNc1ccc2oc(C[C@H]3O[C@@]4(CC[C@H]3C)O[C@H]([C@H](C)C(=O)c3ccc[nH]3)[C@H](C)C[C@H]4C)nc2c1C(=O)O,inactive
8,CN1CC[C@@]2(C)c3cc(O)ccc3N(C)C12 (stereo partly specified),inactive
9,CC(C)NP(=O)(NC(C)C)OP(=O)(NC(C)C)NC(C)C,inactive
10,CCCN1CCc2cccc3c2[C@H]1Cc1ccc(O)c(O)c1-3,inactive
11,C=CCN1C[C@@H](C)N([C@H](c2ccc(C(=O)N(CC)CC)cc2)c2cccc(OC)c2)C[C@@H]1C,inactive
12,C[N+]1(C)C2CCC1CC(OC(=O)c1c[nH]c3ccccc13)C2 (stereo unspecified),inactive
13,CC(C)[C@@]1(NC(=O)[C@@H]2C[C@@H]3c4cccc5[nH]cc(c45)C[C@H]3N(C)C2)O[C@@]2(O)[C@@H]3CCCN3C(=O)[C@H](Cc3ccccc3)N2C1=O,inactive
14,CCn1cnc2c(Nc3cccc(Cl)c3)nc(N[C@@H]3CCCC[C@@H]3N)nc21,inactive
15,COc1ccc2c(c1)c(CCN1CCOCC1)c(C)n2C(=O)c1cccc(Cl)c1Cl,inactive
16,CCCn1c(C)c(C(=O)c2ccc3ccccc3c2)c2ccccc21,inactive
17,CC(=O)c1c(O)c(C)c(O)c(Cc2c(O)c3c(c(C(=O)/C=C/c4ccccc4)c2O)OC(C)(C)C=C3)c1O,inactive
18,CN(N=O)c1cc(O)ccc1O,inactive

# Test system: not listed separately
# Assay: Inducers of the Endoplasmic Reticulum Stress Response (ERSR) in human glioma: Validation (AID 504836)
# Details: human glioma cells, ER stress response reporter; series mostly up to 38.3 µM
# In short: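 Stably transfected U87-MG human glioma cells carrying a GRP78-based luminescent sensor were seeded at 1000 cells/well, pin-dosed with compounds and incubated 16 h. Luciferase reagent was then added, and end-point luminescence was read after 10 min at room temperature.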
row,SMILES,outcome
1,CCCN(CCC)C1CCc2cccc(O)c2C1 (stereo unspecified),inactive
2,CC(N)Cc1c[nH]c2ccc(OCc3cccs3)cc12 (stereo unspecified),inactive
3,O=c1c2ccccc2[se]n1-c1ccccc1,inactive
4,CC(C)(C)c1cc(C=C(C#N)C#N)cc(C(C)(C)C)c1O,inactive
5,N[C@@H](Cn1ccc(=O)[nH]c1=O)C(=O)O,inactive
6,COc1ccc2c(c1)[C@@]13CCCC[C@H]1[C@@H](C2)NCC3,inactive
7,Cc1c2ccncc2c(C)c2c1[nH]c1ccccc12,inactive
8,NCCc1ccc(S(=O)(=O)F)cc1,inactive
9,C=CCN1CC[C@]23c4c5ccc(O)c4O[C@@H]2/C(=N/N=C2\CC[C@@]4(O)C6Cc7ccc(O)c8c7[C@@]4(CCN6CC=C)[C@@H]2O8)CC[C@@]3(O)C1C5,inactive
10,O=C(O)c1cc[c]([Hg][Cl])cc1,inactive
11,CN1CC[C@@]2(C)c3cc(O)ccc3N(C)C12 (stereo partly specified),inactive
12,CC(C)NP(=O)(NC(C)C)OP(=O)(NC(C)C)NC(C)C,inactive
13,CC1OC1P(=O)(O)O (stereo unspecified),inactive
14,CCN(CC)c1ncnc2c1ncn2[C@@H]1O[C@H](COP(=O)(O)OP(=O)(O)C(Br)(Br)P(=O)(O)O)[C@@H](O)[C@H]1O,inactive
15,CCCN1CCc2cccc3c2[C@H]1Cc1ccc(O)c(O)c1-3,inactive
16,C=CCN1C[C@@H](C)N([C@H](c2ccc(C(=O)N(CC)CC)cc2)c2cccc(OC)c2)C[C@@H]1C,inactive
17,O=C1C=CC(=O)C=C1,inactive
18,O=S1(=O)N(CCN2CC=C(c3c[nH]c4cc(F)ccc34)CC2)c2cccc3c2N1CCC3,inactive
19,CCCN(CCC)C1Cc2cc(OC)c(OC)cc2C1,inactive
20,COc1ccc2c(c1)/C(=C/c1cnc[nH]1)C(=O)N2,inactive
21,C[N+]1(C)CCC(OC(=O)C(c2ccccc2)c2ccccc2)CC1,inactive
22,C[N+]1(C)C2CCC1CC(OC(=O)c1c[nH]c3ccccc13)C2 (stereo unspecified),inactive
23,O=[N+]([O-])c1cc(O)c(O)c([N+](=O)[O-])c1,inactive
24,CC(C)[C@@]1(NC(=O)[C@@H]2C[C@@H]3c4cccc5[nH]cc(c45)C[C@H]3N(C)C2)O[C@@]2(O)[C@@H]3CCCN3C(=O)[C@H](Cc3ccccc3)N2C1=O,inactive
25,c1ccc2c(c1)[I+]c1ccccc1-2,inactive
26,COc1ccc2c(c1)c(CCN1CCOCC1)c(C)n2C(=O)c1cccc(Cl)c1Cl,inactive
27,CN(N=O)c1ccc(O)c(O)c1,inactive
28,CCCN(CCC)CCc1c[nH]c2ccc(C(N)=O)cc12,inactive
